In general, AC50 refers to the concentration giving half of the maximal activity seen.

This is an account of results in PubChem BioAssay (EPA / NIEHS).

Inconclusive results are not listed. Active and inactive are the calls of the source. How the source made its calls, unless noted: active means hit-call score of the fitted dose curve at least 0.9, where 1 is the maximum; inconclusive means response in the unintended direction; inactive means score below 0.9.

The target of assay [1] is human Peroxisome Proliferator-activated Receptor delta (PPARd), PPARD (gene 5467) (UniProt Q03181). The assay can be described thus: ATG_PPARd_TRANS: Attagene TRANS-FACTORIAL HepG2 Assay for human Peroxisome Proliferator-activated Receptor delta (PPARd) (AID 2283002). In short, it runs like this: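 Cell-based TRANS reporter: HepG2, transient MRTU transfection, 24 h exposure. Readout = reporter mRNA (RT-PCR/CE, 6-FAM). Gain-of-signal fit vs DMSO control.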

A short description of assay [2]: BSK_3C_Proliferation: Cell Proliferation Assessment in the BioMAP Diversity Plus: 3C Assay (AID 2283006; active means hit-call score of the fitted dose curve at least 0.9, where 1 is the maximum; inactive means score below 0.9;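 on AC50: potency may reflect either rise or fall in cell number versus DMSO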). Particulars: primary human endothelial cells (HUVEC). In short, it runs like this:
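Proliferation as total protein: sulforhodamine B (0.1%) stain of TCA-fixed subconfluent human umbilical vein endothelial cells, absorbance 560 nm, 48 h after dosing. Activity fitted in both directions against DMSO baseline.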

In assay [3] the target is Peroxisome proliferator-activated receptor gamma (Homo sapiens) (UniProt P37231). The assay can be described thus: ATG_PPARg_TRANS: Attagene TRANS-FACTORIAL HepG2 Assay for human Peroxisome Proliferator-activated Receptor-gamma (PPARg) (AID 2283007). In short, it runs like this:
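Liver-derived HepG2 cells expressing an exogenous NR-Gal4 chimera alongside GAL4-UAS reporter genes; 24 h exposure. Fluorescence of reporter RT-PCR products, separated by capillary electrophoresis, gives mRNA induction relative to DMSO.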

The target in assay [4] is Nuclear receptor subfamily 1 group I member 2 (Homo sapiens) (UniProt O75469). Nature of the assay: ATG_PXR_TRANS: Attagene TRANS-FACTORIAL HepG2 Assay for human Pregnane X Receptor (PXR) (AID 2283008). In short, it runs like this:
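Multiplexed TRANS reporter panel in HepG2; this component tracks PXR-Gal4-driven reporter mRNA after 24 h dosing, measured by RT-PCR with capillary electrophoresis fluorescence, fitted against DMSO.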

The target of assay [5] is human RAR-related Orphan Receptor beta (RORb), RORB (gene 6096) (UniProt Q92753). Nature of the assay: ATG_RORb_TRANS: Attagene TRANS-FACTORIAL HepG2 Assay for human RAR-related Orphan Receptor beta (RORb) (AID 2283010). In short, it runs like this:
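Read-out is reporter mRNA induction, quantified by RT-PCR with fluorescent capillary electrophoresis, 24 h post-dose in transiently transfected HepG2 expressing exogenous NR-Gal4 chimera. Activity fitted upward versus DMSO.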

The target of assay [6] is Retinoic acid receptor alpha (Homo sapiens) (UniProt P10276). Nature of the assay: ATG_RARa_TRANS: Attagene TRANS-FACTORIAL HepG2 Assay for human Retinoic Acid Receptor alpha (RARa) (AID 2283005). In short, it runs like this: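 Reporter transcripts, measured by RT-PCR with fluorescent labeling and capillary electrophoresis after 24 h dosing, reflect activity of an exogenous human RARa–GAL4 fusion in transiently transfected HepG2. Fitted for increase relative to DMSO.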

The target of assay [7] is human Retinoic Acid Receptor gamma (RARg), RARG (gene 5916) (UniProt P13631). The assay can be described thus: ATG_RARg_TRANS: Attagene TRANS-FACTORIAL HepG2 Assay for human Retinoic Acid Receptor gamma (RARg) (AID 2283009). In short, it runs like this: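 Transactivation of exogenous RARg-Gal4 fusion measured as reporter transcript induction after 24 h in transfected HepG2 cells. RNA reverse-transcribed, amplified, fluorescently labeled and resolved by capillary electrophoresis; increase relative to DMSO.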

In assay [8] the target is human RAR-related Orphan Receptor gamma (RORg), RORC (gene 6097) (UniProt P51449). Nature of the assay: ATG_RORg_TRANS: Attagene TRANS-FACTORIAL HepG2 Assay for human RAR-related Orphan Receptor gamma (RORg) (AID 2283011). In short, it runs like this:
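Chimeric RORg-Gal4 transactivation in transfected HepG2; 24 h exposure; RT-PCR/capillary electrophoresis readout of reporter mRNA, DMSO baseline.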

Read-out in assay [9]: Intercellular Adhesion Molecule 1 (ICAM1), ICAM1 (gene 3383)
The assay can be described thus: BSK_3C_ICAM1: BioMAP Diversity Plus: 3C Assay for Intercellular Adhesion Molecule 1 (ICAM1) Biomarker Activity (AID 2283003; active means hit-call score of the fitted dose curve at least 0.9, where 1 is the maximum; inactive means score below 0.9). To be noted: primary human endothelial cells (HUVEC); actives raise or lower the signal. In short, it runs like this:
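ELISA readout of ICAM1 in human umbilical vein endothelial cells in the 3C system, taken 24 h post-dose. Gain or loss of signal versus DMSO was fitted in both directions, with SRB total-protein staining run in parallel.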

The target of assay [10] is human Retinoic Acid Receptor beta (RARb), RARB (gene 5915) (UniProt P10826). The assay can be described thus: ATG_RARb_TRANS: Attagene TRANS-FACTORIAL HepG2 Assay for human Retinoic Acid Receptor beta (AID 2283004). In short, it runs like this: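 Fluorescent capillary-electrophoresis detection of GAL4-UAS reporter mRNA defines the endpoint, with induction over DMSO-treated wells scored as activity. Transiently transfected human hepatoma HepG2 cells expressing exogenous NR–Gal4 proteins are exposed to test chemicals for 24 h.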
Sequence of human Retinoic Acid Receptor beta (RARb), RARB (gene 5915) (P10826 whole entry, looked up, the tested form may be a part): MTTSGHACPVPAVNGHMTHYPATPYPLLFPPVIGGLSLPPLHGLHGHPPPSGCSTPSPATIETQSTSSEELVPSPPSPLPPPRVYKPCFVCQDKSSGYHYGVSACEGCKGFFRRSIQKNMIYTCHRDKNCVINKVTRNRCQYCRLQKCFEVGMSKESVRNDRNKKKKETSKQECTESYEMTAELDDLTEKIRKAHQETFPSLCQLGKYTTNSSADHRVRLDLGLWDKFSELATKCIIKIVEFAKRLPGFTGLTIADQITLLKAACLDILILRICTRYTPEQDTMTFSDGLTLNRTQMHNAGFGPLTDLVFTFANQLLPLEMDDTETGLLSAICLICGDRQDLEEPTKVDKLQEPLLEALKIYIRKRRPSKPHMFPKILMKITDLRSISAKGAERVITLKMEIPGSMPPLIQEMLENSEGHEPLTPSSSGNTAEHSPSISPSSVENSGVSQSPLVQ

Sequence of human Retinoic Acid Receptor gamma (RARg), RARG (gene 5916) (P13631 whole entry, looked up, the tested form may be a part): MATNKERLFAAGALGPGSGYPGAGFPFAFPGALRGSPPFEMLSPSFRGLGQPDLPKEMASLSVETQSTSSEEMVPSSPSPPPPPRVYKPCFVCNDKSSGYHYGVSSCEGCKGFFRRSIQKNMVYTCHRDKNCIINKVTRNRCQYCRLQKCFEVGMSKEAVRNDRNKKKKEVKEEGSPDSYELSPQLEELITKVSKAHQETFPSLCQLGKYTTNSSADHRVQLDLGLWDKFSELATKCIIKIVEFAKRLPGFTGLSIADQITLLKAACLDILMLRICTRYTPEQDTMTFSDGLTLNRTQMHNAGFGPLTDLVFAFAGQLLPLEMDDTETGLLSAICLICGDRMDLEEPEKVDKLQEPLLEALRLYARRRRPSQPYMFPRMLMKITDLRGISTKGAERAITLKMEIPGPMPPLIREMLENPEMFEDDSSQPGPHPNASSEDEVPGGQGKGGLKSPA
Sequence of human RAR-related Orphan Receptor beta (RORb), RORB (gene 6096) (Q92753 whole entry, looked up, the tested form may be a part): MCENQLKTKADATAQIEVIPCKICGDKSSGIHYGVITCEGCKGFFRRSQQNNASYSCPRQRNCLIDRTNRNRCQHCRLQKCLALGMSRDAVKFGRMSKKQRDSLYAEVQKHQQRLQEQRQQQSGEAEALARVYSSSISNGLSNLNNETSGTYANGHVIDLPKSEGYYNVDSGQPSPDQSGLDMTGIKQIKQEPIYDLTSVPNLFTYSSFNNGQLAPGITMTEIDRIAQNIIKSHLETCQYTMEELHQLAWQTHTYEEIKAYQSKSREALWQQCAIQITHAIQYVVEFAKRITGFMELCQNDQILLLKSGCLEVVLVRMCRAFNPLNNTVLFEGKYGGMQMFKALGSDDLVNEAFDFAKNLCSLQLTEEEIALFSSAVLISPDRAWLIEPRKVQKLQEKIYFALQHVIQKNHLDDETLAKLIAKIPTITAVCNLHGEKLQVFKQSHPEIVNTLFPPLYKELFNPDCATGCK
Sequence of human Peroxisome Proliferator-activated Receptor delta (PPARd), PPARD (gene 5467) (Q03181 whole entry, looked up): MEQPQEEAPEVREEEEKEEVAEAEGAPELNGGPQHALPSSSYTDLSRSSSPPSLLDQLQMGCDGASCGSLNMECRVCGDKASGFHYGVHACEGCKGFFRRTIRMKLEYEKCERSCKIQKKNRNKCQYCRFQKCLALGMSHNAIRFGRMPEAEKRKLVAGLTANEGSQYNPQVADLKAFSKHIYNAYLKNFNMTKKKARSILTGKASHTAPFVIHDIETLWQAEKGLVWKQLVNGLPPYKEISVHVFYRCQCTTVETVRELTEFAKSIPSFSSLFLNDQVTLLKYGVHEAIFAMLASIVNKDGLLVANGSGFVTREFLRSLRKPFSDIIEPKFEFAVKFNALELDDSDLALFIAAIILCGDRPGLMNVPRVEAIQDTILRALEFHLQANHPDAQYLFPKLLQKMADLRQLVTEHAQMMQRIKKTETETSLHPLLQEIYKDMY
Sequence of Retinoic acid receptor alpha (Homo sapiens) (P10276 whole entry, looked up, the tested form may be a part): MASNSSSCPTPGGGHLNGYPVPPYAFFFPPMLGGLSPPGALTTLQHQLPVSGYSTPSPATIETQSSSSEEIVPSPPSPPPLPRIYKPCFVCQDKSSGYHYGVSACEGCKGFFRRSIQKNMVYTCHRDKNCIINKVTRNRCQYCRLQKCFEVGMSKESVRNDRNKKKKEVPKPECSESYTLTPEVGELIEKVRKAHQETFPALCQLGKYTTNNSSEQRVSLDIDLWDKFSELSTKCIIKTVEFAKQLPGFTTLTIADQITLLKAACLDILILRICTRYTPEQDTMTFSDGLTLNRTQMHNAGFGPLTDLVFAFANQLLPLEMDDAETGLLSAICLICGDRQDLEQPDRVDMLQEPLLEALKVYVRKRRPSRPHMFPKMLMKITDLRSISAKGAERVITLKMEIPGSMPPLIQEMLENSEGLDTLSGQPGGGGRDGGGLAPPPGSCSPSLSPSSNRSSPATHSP
Sequence of human RAR-related Orphan Receptor gamma (RORg), RORC (gene 6097) (P51449 whole entry, looked up, the tested form may be a part): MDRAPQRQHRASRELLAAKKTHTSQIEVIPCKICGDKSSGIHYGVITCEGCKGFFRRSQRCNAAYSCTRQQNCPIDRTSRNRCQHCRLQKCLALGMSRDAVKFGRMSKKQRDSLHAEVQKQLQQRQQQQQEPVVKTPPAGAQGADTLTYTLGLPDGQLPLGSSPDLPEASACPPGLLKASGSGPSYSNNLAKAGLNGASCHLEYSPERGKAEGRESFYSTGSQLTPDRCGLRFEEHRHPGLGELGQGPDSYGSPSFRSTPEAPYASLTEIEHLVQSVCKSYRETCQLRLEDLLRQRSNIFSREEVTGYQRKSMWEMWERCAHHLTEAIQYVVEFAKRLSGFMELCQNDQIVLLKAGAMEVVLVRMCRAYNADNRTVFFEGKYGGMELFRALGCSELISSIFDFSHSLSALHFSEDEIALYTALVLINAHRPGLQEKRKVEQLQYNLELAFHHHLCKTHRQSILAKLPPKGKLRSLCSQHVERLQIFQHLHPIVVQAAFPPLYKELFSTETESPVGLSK
Sequence of Peroxisome proliferator-activated receptor gamma (Homo sapiens) (P37231 whole entry, looked up, the tested form may be a part): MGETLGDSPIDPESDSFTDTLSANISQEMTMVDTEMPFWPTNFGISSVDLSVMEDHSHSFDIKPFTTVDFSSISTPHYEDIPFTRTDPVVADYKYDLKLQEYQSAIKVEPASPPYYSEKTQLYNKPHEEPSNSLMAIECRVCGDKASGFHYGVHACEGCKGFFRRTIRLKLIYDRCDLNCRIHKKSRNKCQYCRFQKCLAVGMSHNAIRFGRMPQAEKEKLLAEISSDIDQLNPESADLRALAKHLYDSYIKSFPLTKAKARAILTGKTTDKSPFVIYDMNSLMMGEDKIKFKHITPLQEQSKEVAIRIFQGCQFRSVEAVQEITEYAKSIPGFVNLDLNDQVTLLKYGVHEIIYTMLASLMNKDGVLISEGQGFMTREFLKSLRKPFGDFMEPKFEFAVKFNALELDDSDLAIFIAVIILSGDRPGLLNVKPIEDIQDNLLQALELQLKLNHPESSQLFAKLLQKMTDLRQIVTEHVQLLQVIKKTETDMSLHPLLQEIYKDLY
Sequence of Nuclear receptor subfamily 1 group I member 2 (Homo sapiens) (O75469 whole entry, looked up, the tested form may be a part): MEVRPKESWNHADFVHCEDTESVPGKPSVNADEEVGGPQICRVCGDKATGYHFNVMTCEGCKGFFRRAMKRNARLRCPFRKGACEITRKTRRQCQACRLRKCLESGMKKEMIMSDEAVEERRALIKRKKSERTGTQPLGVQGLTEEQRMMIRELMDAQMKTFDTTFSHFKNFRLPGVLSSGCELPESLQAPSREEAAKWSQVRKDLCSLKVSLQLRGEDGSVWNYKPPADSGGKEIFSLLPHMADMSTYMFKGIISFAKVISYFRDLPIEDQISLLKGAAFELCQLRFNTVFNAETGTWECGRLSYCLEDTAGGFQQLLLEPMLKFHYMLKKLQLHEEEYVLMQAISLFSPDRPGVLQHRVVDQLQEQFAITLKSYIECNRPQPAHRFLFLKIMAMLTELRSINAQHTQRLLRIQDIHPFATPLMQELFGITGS

On to `O=C(Nc1ccccc1)c1ccccc1I`, for which the compound was classed as inactive in assay [1], in assay [2] and in [5]. Moreover, the concentration at half-maximal activity (AC50) in [3] is 17.8 µM (active); in assay [4], 10.6 µM (active).
As for `COP(=S)(OC)SCN1C(=O)c2ccccc2C1=O`, the result in assay [1], in [3] and in assay [4] was inactive. For the same compound, the AC50 in assay [2] is 28.4 µM (active).
For `O=C(O)C1C2CCC(O2)C1C(=O)O` (configuration not stated), the compound was classed as inactive in assay [1], in assay [6], in assay [4], in assay [7] and in assay [8]. In addition, the AC50 in [2] is 20.5 µM (active).
Take `ClCCOCCCl`: the compound was classed as inactive in [1], in assay [2], in [3], in [4] and in [7].
For `Cc1cccc(N)c1N`, the outcome in assay [9], in assay [10], in assay [6], in assay [2], in [3] and in [4] was inactive. Moreover, in [7], the outcome was inactive.
Take `CC(C)(C)C(O)(CCc1ccc(Cl)cc1)Cn1cncn1` (configuration not stated): the call in [1], in [2], in [3] and in [7] was inactive. The AC50 in assay [4] was 0.977 µM (active).
As for `CO[C@@H]1[C@H](OC(=O)NC(=O)CCl)CC[C@]2(CO2)[C@H]1[C@@]1(C)O[C@@H]1CC=C(C)C`, the outcome in assay [1], in [3], in [4] and in assay [5] was inactive. Further, the AC50 in assay [2] is 0.00962 µM (active).
Consider `Clc1ccc(C(c2ccc(Cl)cc2)C(Cl)(Cl)Cl)cc1`, for which the compound was classed as inactive in assay [1] and in [3]. Besides, the AC50 in [2] is 20.1 µM (active).
For the compound `Cc1cc(N=Nc2ccccc2C)ccc1N`, the compound was called inactive in [1] and in [7]. The AC50 in assay [2] was 13 µM (active); in assay [3] it was 18.3 µM (active); in assay [4], 20.7 µM (active).
With `CC(C)(O)c1cnn2c(-c3ccc(F)c(-c4c(F)cccc4C#N)c3)cnc2n1`, the compound was called inactive in assay [1] and in assay [3]. Besides, the AC50 in assay [2] is 33.8 µM (active); in assay [4] it was 0.0774 µM (active).
For `CCN(CC)CCO`, the call in [1] and in assay [2] was inactive.
Consider `Nc1ccc(Cc2ccc(N)cc2)cc1`, for which the result in assay [9], in assay [10], in assay [2], in assay [3] and in assay [8] was inactive.
As to `O=[N+]([O-])C(Br)(CO)CO`, the values for the half-maximal activity concentration (AC50) in [9] and in [2] were 33.4 µM (active) and 5.94 µM (active), respectively. Also, the result in [10], in assay [3], in assay [7], in [5] and in assay [8] was inactive.
`Nc1ccc(Cl)cc1N`: the result in [9], in assay [10], in [6], in assay [2], in assay [3] and in [4] was inactive. Also, in assay [7], the call was inactive.
With `CCCCOC(=O)c1ccccc1C(=O)OCc1ccccc1`, the compound was classed as inactive in assay [1] and in [4]. Further, in assay [2], the AC50 was 14.4 µM (active).
Consider `Cc1ccc([N+](=O)[O-])cc1`, for which the compound was classed as inactive in assay [1], in assay [2] and in assay [4].
With `OCCCBr`, the compound was classed as inactive in [1], in assay [2], in [4] and in assay [8].
For `COc1cc(C=O)cc2c1[C@H](COC(N)=O)[C@]1(OC(C)=O)ON2C[C@H]2[C@@H]1N2C(C)=O`, the call in assay [1], in assay [3] and in assay [8] was inactive. Also, in assay [2], the AC50 was 0.369 µM (active).
With `[As]#[In]`, the result in [9], in assay [10], in assay [6], in assay [2], in [7] and in [5] was inactive. For the same compound, the call in assay [8] was inactive.
For the compound `Nc1ccc(N=Nc2ccccc2)cc1`, the outcome in [10], in [6], in [4], in assay [7] and in assay [8] was inactive. Besides, the AC50 in [2] was 12.2 µM (active); in assay [3], 100 µM (active).
As to `Nc1ccc([N+](=O)[O-])cc1`, the outcome in [9], in assay [2], in assay [4] and in [8] was inactive.
